Assay outcomes as filed in PubChem BioAssay.
HepG2 viability: counter-screen for TGF-b inhibitors: cytotoxicity in HepG2 cells; Potency, µM (highest dose often 46.1 µM), hits mostly cytotoxic; AID 588856; HepG2 CAGA-GFP viability, ATP luminescence, 18 h; 410,000 tested, 0.76% active
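HepG2 CAGA-GFP cells (1000/well, DMEM with 1% FBS) received compound, then TGF-beta at 500 pg/mL final, and were incubated 18 hours at 37 degrees C. Viability was read by CellTiter-Glo luminescence. Media-only wells were set as complete cell-killing and DMSO as no toxicity.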
DT40 TDP1 CPT: DT40-hTDP1 cell growth loss with CPT; chicken DT40 Tdp1-/-;hTDP1 cells + 20 nM CPT, ATP luminescence, 48 h; Potency, µM (doses to about 46.2 µM), actives largely listed as inhibitors; 420,000 tested, 12% active; further: nearly all actives have a fitted effect of over 55% in size
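Cell growth measured by CellTiter-Glo luminescence after a minimum 48 h, 37 C compound exposure with 20 nM CPT in Tdp1-knockout DT40 cells stably expressing hTDP1, seeded 400/well; qHTS titration format.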
HT1080-NT tox: kills 2HG-producing HT-1080-NT fibrosarcoma cells | HT-1080-NT fibrosarcoma viability, CellTiter-Glo ATP luminescence, 48 h | Potency, µM (doses to about 46.1 µM), actives largely listed as cytotoxic | 360,000 tested, 1.6% active | AID 686970;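 further: NT is the 2HG producing partner of a matched IDH1 knockdown line; nearly all actives have a fitted effect of over 55% in size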
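A 48-hour cytotoxicity screen used HT-1080-NT cells plated 2 hours before compound delivery. ATP-based CellTiter-Glo luminescence measured viability, normalized to DMSO and no-cell controls.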
TDP1 cell noCPT: qHTS for Inhibitors of human tyrosyl-DNA phosphodiesterase 1 (TDP1): qHTS in cells in absence of CPT; Potency, µM (top dose mostly 46.2 µM), actives largely listed as inhibitors; 420,000 tested, 15% active; DT40 Tdp1-/- hTDP1 cells, no CPT, ATP luminescence, 48 h; further: nearly all actives have a fitted effect of over 55% in size
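Seeded 400 DT40-hTDP1 cells/well (vehicle DMSO, no 20 nM CPT); pinned compounds; ≥48 hr at 37 °C; CellTiter-Glo luminescence as viability measure.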
TGFb SMAD3 inh: TGF-b pathway inhibition; HepG2 CAGA-GFP TGF-b/SMAD3 reporter, GFP fluorescence, 18 h; TGF-beta stimulated, 500 pg/mL final; Potency, µM (highest dose often 46.1 µM), most hits filed as inhibitors; 410,000 tested, 1.2% active; AID 588855; further: nearly all actives have a fitted effect of over 65% in size
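Inhibition of TGF-beta-driven CAGA-GFP reporter expression in HEPG2 cells is measured by cellular GFP fluorescence after 18 h stimulation with 500 pg/mL recombinant TGF-beta in 1% FBS medium at 37 degrees C.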
HT1080 IDH1KD tx: HT-1080 IDH1 knockdown cell toxicity (counter line). HT-1080 IDH1 knockdown viability, ATP luminescence, 48 h. Potency, µM (series often up to 46.1 µM), hits mostly cytotoxic. 360,000 tested, 2% active
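Luminescent ATP read-out (CellTiter-Glo, 10 min at room temperature) after 48 h compound exposure at 37 °C gave viability of IDH1-knockdown HT-1080 cells. Activity was normalised to DMSO and cell-free wells, then fitted as concentration-response curves.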
Each line names hits and unclear results; the compound was inactive in the other large screens. Hits are enriched below; roughly 17% of the tested compounds scored in any of these assays. The call rests on the fitted dose curve; in most records, active means well fitted curve in the direction sought with a large enough effect; inconclusive means small, poorly fitted or top-dose-only effect, or another doubt; inactive means no such curve, though single readings can be large; an effect the other way counts as inactive or inconclusive.

Cc1ccccc1C(=O)c1ccccc1C(=O)c1ccccc1	DT40 TDP1 CPT inconclusive, TDP1 cell noCPT 16µM
COc1ccc(CCNC(=O)/C(C#N)=C2\N=C(NC(=O)c3ccco3)c3ccccc32)cc1	DT40 TDP1 CPT inconclusive, HT1080-NT tox inconclusive, TDP1 cell noCPT 16.4µM
COc1cc2c(cc1OC)C(c1cccs1)N(C(=O)c1cccc(S(=O)(=O)N(C)C)c1)CC2 (stereo unspecified)	DT40 TDP1 CPT 23.1µM, TDP1 cell noCPT inconclusive
Cc1cccc(NC(=O)CSc2nc3ccc(NC(=O)CCc4ccccc4)cc3s2)c1	DT40 TDP1 CPT inconclusive, TDP1 cell noCPT inconclusive (no result: HT1080-NT tox, HT1080 IDH1KD tx)
O=c1c(-c2cccs2)nc2ccccc2n1C(c1ccccn1)c1nc2ccccc2[nH]1 (stereo unspecified)	DT40 TDP1 CPT inconclusive, TDP1 cell noCPT 14.6µM (no result: HepG2 viability, TGFb SMAD3 inh)
COc1ccccc1CN1C[C@@H]2C[C@@H](c3ccc(C)c(C)c3)N3CCC[C@@]23C1=O	DT40 TDP1 CPT 15µM, TDP1 cell noCPT 16µM
CNc1nc(-c2ccccc2C(F)(F)F)nc2ccccc12	DT40 TDP1 CPT inconclusive (no result: HepG2 viability, HT1080-NT tox, TGFb SMAD3 inh, HT1080 IDH1KD tx)
CC(=O)N1CCc2c(sc3nc(SCC(N)=O)n(-c4ccc(F)c(Cl)c4)c(=O)c23)C1	none (no result: HT1080-NT tox, HT1080 IDH1KD tx)
O=C(O)CCCN1C(=O)/C(=C\C(Cl)=C\c2ccccc2)SC1=S	DT40 TDP1 CPT 18µM, HT1080-NT tox inconclusive, TDP1 cell noCPT 21µM, TGFb SMAD3 inh inconclusive, HT1080 IDH1KD tx inconclusive
O=C(CCc1nc2ccccc2c(=O)[nH]1)NCCN1C(=O)S/C(=C\c2ccc(OC(F)F)cc2)C1=O	HepG2 viability 10µM, DT40 TDP1 CPT inconclusive, TDP1 cell noCPT 18µM, HT1080 IDH1KD tx inconclusive
CCCN(CC(=O)Nc1ccccc1C)C(=O)c1ccc(-c2ccc([N+](=O)[O-])cc2)o1	DT40 TDP1 CPT inconclusive, TDP1 cell noCPT 21µM
CC(C)N(Cc1ccccc1)C(=O)C1CCCN(c2ncnc3onc(-c4ccc(F)cc4)c23)C1 (stereo unspecified)	DT40 TDP1 CPT 7.31µM, TDP1 cell noCPT 5.17µM, TGFb SMAD3 inh inconclusive (no result: HT1080-NT tox, HT1080 IDH1KD tx)
O=C(C1CCN(S(=O)(=O)N2CCC3(CC2)OCCO3)CC1)N1CCc2ccccc2C1	DT40 TDP1 CPT inconclusive, TDP1 cell noCPT 16µM, TGFb SMAD3 inh inconclusive
CC(C)CCNC1c2ccccc2C(=O)N1Cc1ccccc1 (stereo unspecified)	TDP1 cell noCPT 23µM
O=S(=O)(c1ccc2c(c1)CCN2)N1CCCC1	none
O=C(Nc1ccc2[nH]c(=O)[nH]c2c1)c1ccc([N+](=O)[O-])o1	DT40 TDP1 CPT inconclusive, TGFb SMAD3 inh 11µM, HT1080 IDH1KD tx inconclusive
O=C1CC(N2CCN(Cc3ccccc3)CC2)C(=O)N1c1ccccc1 (stereo unspecified)	none
O=C(CC1C(=O)N(c2ccc(Cl)cc2)C(=S)N1CCc1ccncc1)Nc1ccc(F)cc1 (stereo unspecified)	HepG2 viability 11µM, DT40 TDP1 CPT inconclusive, HT1080-NT tox inconclusive, TDP1 cell noCPT inconclusive, TGFb SMAD3 inh inconclusive, HT1080 IDH1KD tx inconclusive
O=C(O)c1cccc(N/N=C/c2cn(-c3ccccc3)nc2-c2cccs2)c1	none
Cc1ccc2cccc(Oc3ncnc4sc(C)c(C)c34)c2n1	TDP1 cell noCPT inconclusive
C[C@H](CO)N1C[C@H](C)[C@@H](CN(C)Cc2ccc(Cl)c(Cl)c2)Oc2c(NC(=O)C3CC3)cccc2C1=O	DT40 TDP1 CPT 16µM, TDP1 cell noCPT 23µM, TGFb SMAD3 inh inconclusive
COC(=O)C1=C(C)N(c2ccc(F)cc2)/C(=C/c2ccc(O)cc2)C1=O	TDP1 cell noCPT inconclusive
CCN(C(=O)C1CCN(c2nc(-c3ccc(OC)cc3)no2)CC1)c1ccc(OC)cc1	DT40 TDP1 CPT inconclusive, TDP1 cell noCPT 16µM, TGFb SMAD3 inh inconclusive
CC(C(=O)N1CCN(c2ccccc2)CC1)c1ccc([N+](=O)[O-])cc1 (stereo unspecified)	none
CCCN(Cc1ccccc1)C(=S)Nc1cccc(C)c1C	DT40 TDP1 CPT inconclusive, TDP1 cell noCPT inconclusive
Cc1c(N=O)c(-c2ccccc2)n(O)[n+]1[O-]	DT40 TDP1 CPT inconclusive, TDP1 cell noCPT inconclusive
Cc1ccc2ccccc2c1C(O)c1ncc(-c2ccc(F)cc2)[nH]1 (stereo unspecified)	DT40 TDP1 CPT inconclusive, TDP1 cell noCPT inconclusive
O=C(Cn1nc(Cc2ccncc2)c2ccccc2c1=O)Nc1cccc(C(F)(F)F)c1	DT40 TDP1 CPT inconclusive, TDP1 cell noCPT 23.1µM, TGFb SMAD3 inh inconclusive (no result: HT1080-NT tox, HT1080 IDH1KD tx)
CC(C)(C)c1cc(NC(=O)Nc2ccc(Cl)cc2Cl)no1	DT40 TDP1 CPT inconclusive, HT1080-NT tox inconclusive, TDP1 cell noCPT inconclusive, TGFb SMAD3 inh inconclusive, HT1080 IDH1KD tx inconclusive
c1ccc(Oc2c3ccccc3nc3ccccc23)cc1	DT40 TDP1 CPT inconclusive, HT1080-NT tox inconclusive, TDP1 cell noCPT 21µM, TGFb SMAD3 inh inconclusive, HT1080 IDH1KD tx inconclusive
CCc1ccc(S(=O)(=O)/N=C2\C=C(NS(=O)(=O)c3ccccc3)C(=O)c3ccccc32)cc1	DT40 TDP1 CPT inconclusive, TGFb SMAD3 inh inconclusive
CCc1ccc(CNC(=O)C2CCCN(c3nn4c(=O)cc(C)nc4s3)C2)cc1 (stereo unspecified)	none
CCN(CC)CCOc1ccc(C(O)(Cc2ccc(Cl)cc2)c2ccc(C)cc2)cc1 (stereo unspecified)	DT40 TDP1 CPT 3µM, TDP1 cell noCPT 4.7µM (no result: HepG2 viability, HT1080-NT tox, TGFb SMAD3 inh, HT1080 IDH1KD tx)
NC(=O)COC(=O)CC1CC2CCC1C2 (stereo unspecified)	none
Cc1ccc(CN2CCSc3ccc(C(=O)NC4CCCC4)cc32)cc1	DT40 TDP1 CPT 16µM, TDP1 cell noCPT inconclusive
O=C(C[n+]1cccc(Br)c1)c1ccc(I)cc1	DT40 TDP1 CPT 2.2µM (no result: HT1080-NT tox, HT1080 IDH1KD tx)
Cc1ccc(S(=O)(=O)N2CCC(C(=O)OCCOc3ccccc3)CC2)cc1C	TDP1 cell noCPT 0.18µM
O=S(=O)(Nc1ccc2ccccc2n1)c1ccccc1	DT40 TDP1 CPT inconclusive
